# Only some compounds are listed: those with a hit (about 9.3% of all), similar ones and a draw of the others.
# FLuc modulator – firefly luciferase modulation, counter-screen for miR-21 project. P08659. purified FLuc, Km substrates, luminescence inhibition. Potency, µM (titrated, usually from 57.5 µM), for the others: at the top dose activity change, negative = inhibition, actives largely listed as inhibitors. 6.9% of 360,000 active. AID 588342;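 note: plate controls were vehicle for no effect and reference inhibitor for full effect; nearly all actives have a fitted effect of over 55% in size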
# Target sequence (P08659 whole entry, looked up): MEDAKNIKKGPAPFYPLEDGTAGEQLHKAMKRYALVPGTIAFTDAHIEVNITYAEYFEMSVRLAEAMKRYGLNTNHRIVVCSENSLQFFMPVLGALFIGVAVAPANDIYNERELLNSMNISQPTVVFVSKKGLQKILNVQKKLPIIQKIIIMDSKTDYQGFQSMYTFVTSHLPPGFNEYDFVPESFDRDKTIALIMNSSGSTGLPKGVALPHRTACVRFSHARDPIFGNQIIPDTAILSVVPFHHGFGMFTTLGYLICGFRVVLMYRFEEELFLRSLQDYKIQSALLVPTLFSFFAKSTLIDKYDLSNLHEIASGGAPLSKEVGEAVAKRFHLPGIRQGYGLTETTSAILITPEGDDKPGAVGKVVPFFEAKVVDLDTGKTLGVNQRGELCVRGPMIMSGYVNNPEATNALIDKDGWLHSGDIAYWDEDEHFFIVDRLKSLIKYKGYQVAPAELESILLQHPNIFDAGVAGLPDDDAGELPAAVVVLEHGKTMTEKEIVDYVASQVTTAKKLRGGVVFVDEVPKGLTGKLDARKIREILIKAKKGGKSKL
#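 Biochemical qHTS of compounds, final roughly 60 µM downward over six points, against 10 nM purified firefly luciferase using Km concentrations of substrates (10 uM D-luciferin, 10 uM ATP) in Tris acetate pH 7.5 buffer; luminescence output.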
# ELG1 repair inh – inhibitors of ELG1-dependent DNA repair in HEK293T cells; HEK293T ELG1-luciferase reporter, luminescence, 16 h; DNA damage induced by 5-fluorouridine; AID 504467; Potency, µM (highest dose often 46.1 µM), for inactives: top-dose activity change, negative = inhibition, most hits filed as inhibitors; 2.3% of 330,000 active; note: % is set by controls: 0 for no effect and ±100 for the full control effect; nearly all actives have a fitted effect of over 55% in size
#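 Step one: seed 2,000 cells per well. Step two: pin-transfer compound or DMSO alongside 5-fluorouridine. Step three: incubate 16 hr, 37 °C, 5% CO2. Step four: add ONE-Glo, wait 30 min, read luminescence.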
# Rab9 promoter act – activates the Rab9 promoter | Huh7 Rab9 promoter-luciferase reporter, luminescence, 24 h | Potency, µM (top dose mostly 9.22 µM), for inactives: at the highest dose activation, negative = inhibition, actives largely listed as activators | 2.8% of 320,000 active; note: % of control where 0% means no effect; nearly all actives have a fitted effect of over 60% in size
#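 Steps: seed 1500 Huh7 Rab9-luc cells per well, rest 2 h at 37 °C; add compound in DMSO; incubate 24 h; add luciferase reagent, 10 min ambient; read luminescence.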
# NPC1 prom act – activators of NPC1 promoter | Huh7 NPC1 promoter luciferase reporter, 24 h | AID 485313 | 2.4% of 320,000 active | Potency, µM (titrated, usually from 9.22 µM), without a hit: at the highest dose activation, actives largely listed as activators; note: % of control where 0% means no effect; nearly all actives have a fitted effect of over 60% in size
#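 Huh7 cells stably carrying NPC1 promoter–luciferase, plated in Opti-MEM with 10% FBS for 2 h, were exposed to compound in DMSO for 24 h at 37 °C; luciferase reagent was added for 10 min and luminescence read.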
# SMN2 splice up – enhancers of SMN2 splice variant expression | Potency, µM (series often up to 46.1 µM), inactives show at the highest dose activity change, positive = activation, usual class: activators | AID 1458 | 2.8% of 210,000 active | HEK293 SMN2-luciferase splicing reporter, luminescence, 30-36 h; note: % of control where 0% means no effect; nearly all actives have a fitted effect of over 55% in size
#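 qHTS luciferase splicing reporter: luminescence rises when SMN2 exon 7 is included in transfected HEK293 cells. Compound exposure lasted 30-36 h at 37C, with 4.5 mM final sodium butyrate as control, followed by a ONE-Glo read.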
# ELG1 genotox – inducers of genotoxicity in HEK293T ELG1-luciferase cells. AID 504466. Potency, µM (top dose mostly 46 µM), for the others: at the top dose activity change, positive = activation, usual class: activators. 1.3% of 330,000 active. HEK293T ELG1-luciferase reporter, luminescence, 16 h; note: % of control where 0% means no effect; nearly all actives have a fitted effect of over 60% in size
#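 Screening used a luciferase reporter fused to human ELG1 in HEK293T cells. Luminescence was read on a CCD plate imager after 16 hr exposure and 30 min ONE-Glo incubation.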
# Starred values were filed as active, the others as inactive; ? = inconclusive; nt = no result shown. Calls come from the whole dose curve; as a rule, active = well fitted curve in the direction sought with a large enough effect; inconclusive = small, poorly fitted or top-dose-only effect, or another doubt; inactive = no such curve, though single readings can be large; an effect the other way counts as inactive or inconclusive. Potency is the fitted concentration of half-maximal effect.
SMILES,FLuc modulator,ELG1 repair inh,Rab9 promoter act,NPC1 prom act,SMN2 splice up,ELG1 genotox
Cc1cccc(NC(=O)CCc2c(C)nn(-c3ccc(N4CCCCC4)nn3)c2C)c1,5.4µM*,?,?,?,nt,9%
COc1cc(C(C)=O)ccc1COc1ccc(C(=O)O)cc1OC,0%,-1%,-5%,-4%,nt,-4%
COc1ccc(C(=O)c2sc(Nc3ccccc3)nc2C)cc1,?,-5%,-4%,1%,nt,0%
CC(=O)CSc1ncnc2c1cnn2-c1ccccc1,7.6µM*,?,1.1µM*,1.3µM*,11µM*,?
COc1ccc(/C=C/C(=O)CCC(=O)O)cc1,6.7µM*,?,2.8µM*,?,nt,9%
CCOC(=O)Cc1csc(N/N=C\c2cccc(Br)c2)n1,?,21%,7%,11%,-1%,-1%
Cc1ccsc1C(=O)NNC(=O)C1CC=CCC1C(=O)O (configuration not stated),?,?,-2%,-2%,4%,6%
Cc1ccc(C(=O)NCCNS(=O)(=O)c2ccccc2)cn1,0%,-1%,6%,1%,nt,0%
COc1ccc(-n2cnc3cc(NS(=O)(=O)c4ccccc4)ccc32)cc1,?,?,0%,3%,28%,3%
COc1ccc(Nc2cc(C(=O)NCc3ccco3)c3ccccc3n2)c(OC)c1,15µM*,?,-3%,-3%,4%,-6%
CC1CCCN(c2ccc(C(=O)NCC3CCCO3)cn2)C1 (configuration not stated),?,?,?,?,13µM*,16%
CC(C)c1ccc(-c2cc(C(=O)N3N=C(C(F)F)CC3(O)C(F)F)c3ccccc3n2)cc1 (configuration not stated),1.5µM*,?,?,?,?,?
C=CCn1c(SCC(=O)O)nnc1-c1ccc(C(C)(C)C)cc1,17µM*,0%,5%,-4%,-2%,-2%
CCN1c2ccccc2-c2nc(SCC(=O)Nc3ccc(C)c(Cl)c3)ncc2S1(=O)=O,0%,nt,nt,nt,nt,nt
CC(CN1CCOCC1)OC(=O)COc1ccc(F)cc1 (configuration not stated),-1%,4%,-9%,-1%,-2%,1%
CC(C)(C)c1ccc(C(=O)Nc2ccccc2NC(=O)c2ccco2)cc1,19µM*,?,-2%,-1%,-13%,-3%
Cc1cc(N)ccc1-c1cc2ccccc2oc1=O,?,?,29%,20%,nt,9%
Cn1c(SCCN2CCCC2)nnc1C1CCN(S(=O)(=O)c2ccc(F)cc2)CC1,1%,15%,-3%,-5%,nt,-4%
COc1cc(Nc2ccccn2)cc(C(=O)Nc2cccc(C(F)(F)F)c2)c1,?,?,-10%,2%,nt,-13%
O=C(/C=C/c1ccc2c(c1)OCO2)NCC1CCCO1 (configuration not stated),?,?,?,25%,?,18%
COc1ccc(-c2nc(CN3CCN(C(=O)c4ccco4)CC3)c(C)o2)c(F)c1,4%,19%,7%,1%,nt,1%
COc1ccc(CCC(=O)Nc2nc3ccccc3[nH]2)cc1OC,1%,-8%,12%,8%,9%,11%
CCN(CC)C(=O)CSc1nnc(SCc2ccc(Cl)cc2)s1,19µM*,?,-7%,1%,10%,-7%
CCOc1ccc(NC(=O)c2ccc(NC(=O)Cc3n[nH]c(=O)c4ccccc34)cc2)cc1,-17%,?,-1%,2%,nt,9.2µM*
CCC(=O)Nc1cccc(NC(=S)NC(=O)c2ccc(C)cc2)c1,6.7µM*,?,1.6µM*,2µM*,10µM*,?
SMILES,FLuc modulator,ELG1 repair inh,Rab9 promoter act,NPC1 prom act,SMN2 splice up,ELG1 genotox
CSCCC(NC(=O)c1ccccc1Cl)C(=O)NNC(=O)c1ccncc1 (configuration not stated),?,-1%,-2%,1%,nt,2%
O=[N+]([O-])c1ccc(Cl)c(NC2=NCCCCC2)c1,0%,13%,-2%,-3%,nt,0%
Cc1cc(C)c2ccc(=O)n(CC(=O)N/N=C/c3ccccc3Cl)c2n1,1%,1%,-5%,1%,nt,-2%
COc1ccc(-c2nnc(-c3ccc(C)cc3)o2)cc1,1.9µM*,?,?,1.6µM*,nt,?
O=C(Nc1nc(-c2ccc(S(=O)(=O)N3CCOCC3)cc2)cs1)c1ccccc1,-15%,13µM*,-20%,-22%,-60%,-10%
CC(=O)c1ccc(NC(=O)CCc2c(C)nn(-c3ccc(N4CCCCC4)nn3)c2C)cc1,8.5µM*,nt,nt,nt,nt,nt
O=C(Nc1ccc2nc3n(c(=O)c2c1)CCCCC3)c1cccc(C(F)(F)F)c1,-15%,nt,nt,nt,2%,nt
CC1CC(C)CN(C(=O)c2cc(S(=O)(=O)N3CCCCC3)ccc2Cl)C1 (configuration not stated),3%,-9%,-4%,2%,nt,-5%
CCOc1ccc(NC(=O)Cn2cc(C(=O)c3ccc(F)cc3)c(=O)c3cc4c(cc32)OCCO4)cc1,2%,nt,nt,nt,-1%,nt
CC1(C)CC(=O)C2=C(C1)Oc1nc3ccccc3cc1C2C(C#N)C#N (configuration not stated),?,23µM*,-17%,-22%,4%,3%
COc1ccc(OCC(O)CNC(=O)c2sccc2Cl)cc1 (configuration not stated),-17%,?,6%,0%,nt,3%
COCCCN=C1NN=C(c2cc(C)n(-c3ccccc3)c2C)CS1,4.3µM*,?,1.3µM*,?,-63%,?
O=Cc1cccc(OC(=O)/C=C/c2ccco2)c1,27µM*,?,13%,?,nt,?
COc1ccc(-c2cc(C(=O)N3CCCC3)c3ccccc3n2)cc1OC,?,?,0%,4%,nt,-7%
CSc1ncccc1C(=O)OCC(=O)NC(N)=O,-2%,21%,-8%,7%,7%,4%
CCOC(=O)c1c(C)oc2cc(Cl)c(O)c(CN(C)C)c12,15µM*,?,-7%,2%,nt,?
COc1ccc2nc(-c3ccccc3)cc(C(=O)OCC(=O)N3CC(C)OC(C)C3)c2c1 (configuration not stated),19µM*,?,-5%,-10%,nt,-6%
COc1ccc(CNC(=O)C(c2ccc(C)cc2)N(Cc2cccs2)C(=O)c2ccc3c(c2)OCCO3)cc1 (configuration not stated),1%,?,9%,4%,-29%,-3%
Fc1ccc(-c2nc3ccncc3[nH]2)cc1,?,?,20%,23%,10%,6%
O=C(NCc1ccccc1Cl)c1ccccc1NC(=O)c1nsc2ccccc12,17µM*,nt,nt,nt,nt,nt
CC(C)c1ccc(CCNC(=O)CCNC(=O)c2ccc(Br)cc2)cc1,1%,-2%,-2%,-3%,nt,4%
CCc1ccc(-c2cc(C(=O)NCCCn3ccnc3)c3ccccc3n2)s1,4.8µM*,?,20%,6%,-1%,?
